# Values without a mark were called inactive. No rule for the calls is given here.
# Tested on: HIV-1 nucleocapsid protein NCp7 (binding to TG oligonucleotide)
# Experiment: HIV Nucleocapsid (AID 346);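 also: potency is for inhibitors that block NC binding and lower polarization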
# Details: HIV-1 NC / fluorescein-TGTGTGTG probe, fluorescence polarization
# In short: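 Inhibition of nucleocapsid binding to single-stranded 5'-TGTGTGTG probe (10 nM) was measured by fluorescence polarization after 1 hr at room temperature with 100 nM protein under high-salt, zinc-containing, reducing conditions.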
# Potency is read from the fitted curve at half-maximal effect.
row,SMILES,Potency
1,Cc1nc2cncnc2n(-c2ccccc2)c1=O,> 20 µM
2,COc1ccccc1CN1CCCC2(CCN(C(=O)c3c(C)noc3C)CC2)C1,> 20 µM
3,c1cncc(-c2nc(NCCN3CCOCC3)c3ccccc3n2)c1,> 20 µM
4,N#Cc1ccc(CN2CC3(CCN(C(=O)c4ccco4)CC3)C2)cc1,> 20 µM
5,COc1ccc(Oc2ncc3ncc(=O)n(CCC#N)c3n2)cc1,> 20 µM
6,Cc1nc2cnc(OCc3ccccc3)nc2n(CCc2ccccc2)c1=O,> 20 µM
7,CCNc1ncc2nc(-c3cccs3)c(=O)n(CCc3ccccc3)c2n1,> 20 µM
8,COc1cccc(Nc2ncc3nc(C)c(=O)n(C[C@H]4CCCO4)c3n2)c1,> 20 µM
9,N#CCCn1c(=O)c(-c2ccccc2)nc2cnc(N3CCOCC3)nc21,> 20 µM
10,N#Cc1ccccc1-c1ccc2ncnc(NCc3cccnc3)c2c1,> 20 µM
11,O=c1cnc2cnc(Oc3ccccc3)nc2n1Cc1ccc(F)cc1,> 20 µM
12,COCCn1c(=O)c(C)nc2cnc(Oc3ccc(OC)cc3)nc21,> 20 µM
13,CN1CCN(c2ncc3nc(-c4cc(F)cc(F)c4)c(=O)n(CCC#N)c3n2)CC1,> 20 µM
14,FC(F)(F)c1cc(CN2CC[C@@]3(CCCNC3)C2)cc(C(F)(F)F)c1,> 20 µM
15,COc1ccc(NC(=O)N2CCC3(CC2)CCN(S(=O)(=O)c2ccccc2)CC3)cc1,> 20 µM
16,COc1ccc(-n2c(=O)c(C)nc3cnc(Nc4ccccc4)nc32)cc1,> 20 µM
17,Cc1noc(C)c1-c1nc(NCc2cccs2)c2ccccc2n1,> 20 µM
18,COc1ncc2ncc(=O)n(CCC#N)c2n1,> 20 µM
19,Cc1cnc(CNc2ncncc2-c2ccoc2)cn1,> 20 µM
20,COc1ccc(-c2nc3cnc(N4CCN(C)CC4)nc3n(Cc3cccc(OC)c3)c2=O)cc1,> 20 µM

row,SMILES,Potency
1,COc1ccc2[nH]cc(CCNc3ncnc4ccc(-c5cccc(C#N)c5)cc34)c2c1,> 20 µM
2,CN1CCN(c2ncncc2-c2ccoc2)CC1,> 20 µM
3,COc1ccc(CNc2nc(-c3cccc(NS(C)(=O)=O)c3)nc3ccccc23)c(OC)c1,> 20 µM
4,N#CCCn1c(=O)c(CCc2ccccc2)nc2cnc(Oc3ccccc3)nc21,> 20 µM
5,COc1ccc(Oc2ncc3nc(-c4ccc(F)cc4)c(=O)n(C4CC4)c3n2)cc1,> 20 µM
6,Cc1ccccc1-c1ccc2ncnc(N(C)Cc3ccco3)c2c1,> 20 µM
7,COc1cccc(Nc2ncc3nc(-c4ccccc4)c(=O)n(C[C@H]4CCCO4)c3n2)c1,> 20 µM
8,Cc1noc(C)c1-c1nc(N(C)C)c2ccccc2n1,> 20 µM
9,COc1ccc(C(=O)N2CCC3(CCN(Cc4nccs4)CC3)CC2)cc1,> 20 µM
10,CNc1nc(-c2ccc(C(=O)N(C)C)cc2)nc2ccccc12,> 20 µM
11,COc1ccc(-c2nc3cnc(Nc4ccccc4)nc3n(C[C@H]3CCCO3)c2=O)cc1,> 20 µM
12,COCCn1c(=O)c(C)nc2cnc(N3CCN(C)CC3)nc21,> 20 µM
13,O=C(c1ccco1)N1CCC2(CCN(Cc3ccccc3)CC2)CC1,> 20 µM
14,CC(=O)N1CCC2(CC1)CCN(C(=O)Nc1cccc(F)c1)CC2,> 20 µM
15,N#Cc1ccc(CN2CC[C@@]3(CCCN(C(=O)c4cnccn4)C3)C2)cc1,> 20 µM
16,N#Cc1ccc(CN2CCCC3(CCN(C(=O)c4cc(C(F)(F)F)cc(C(F)(F)F)c4)CC3)C2)cc1,> 20 µM
17,COc1cccc(Cn2c(=O)c(-c3cccs3)nc3cnc(N(C)C)nc32)c1,> 20 µM
18,COc1cccc(Nc2ncc3nc(C)c(=O)n(-c4ccccc4)c3n2)c1,> 20 µM
19,Cc1ccccc1-c1cc(NCc2ccccc2)ncn1,> 20 µM
20,COc1ccccc1-c1cc(NCc2cccs2)ncn1,> 20 µM
